# Test results: PubChem BioAssay AID1345085 (National Center for Advancing Translational Sciences (NCATS), 2018)
# Inconclusive results are not listed. Values without a mark were called inactive. The source made the active and inactive calls. Calls come from the whole dose curve; as a rule, active = well fitted cell-killing curve with a large enough effect; inconclusive = small, poorly fitted or top-dose-only effect, or effect the other way; inactive = no such curve, though single readings can be large or run the other way.
# Test system: CASKI
# Assay: Confirmatory qHTS for gynecologic anti-cancer compounds from libraries of approved drugs and bioactive compounds; note: nearly all actives have a fitted effect of over 55% in size
# Settings: gynecologic cancer cell panel viability, ATPlite luminescence, 48 h; series mostly up to 57.6 µM; activity change, negative = viability loss: at the top concentration
# In short: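 Seeding 1,000 cells per well preceded overnight (16 h) attachment, after which 48 h drug treatment across 57.5 uM–0.977 nM (11 points) was applied. Remaining cellular ATP, detected by ATPlite luminescence, defined IC50.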
# % is set by controls: 0 for no effect and ±100 for the full control effect; potency is the fitted concentration of half-maximal effect.
SMILES,Potency,"activity change, negative = viability loss [%]"
C[C@H]1CCC/C=C/C2C[C@H](O)C[C@H]2[C@H](O)/C=C/C(=O)O1 (some centres undefined),0.611 µM (active),
C[C@]12CC[C@H]3[C@@H](CCC4=CC(=O)CC[C@@H]43)[C@@H]1CC[C@@H]2OC(=O)CCc1ccccc1,,-1.32
CCC(=O)O[C@H]1CC[C@H]2[C@@H]3CCC4=CC(=O)CC[C@]4(C)[C@H]3CC[C@]12C,,-19.4
Cc1sc2c(c1C)C(c1ccc(Cl)cc1)=NC(CC(=O)OC(C)(C)C)c1nnc(C)n1-2 (centres undefined),7.69 µM (active),
O=C(O)Cc1ccccc1,,-0.845
C=C(C)[C@H]1Cc2c(ccc3c2O[C@@H]2COc4cc(OC)c(OC)cc4[C@@H]2C3=O)O1,0.109 µM (active),
C/C=C(/C)C(=O)O[C@H]1C(C)=C2[C@H]([C@@H]1OC(=O)CCCCCCC)[C@@](C)(OC(C)=O)C[C@H](OC(=O)CCC)[C@@]1(O)[C@H]2OC(=O)[C@@]1(C)O,34.3 µM (active),
CCOc1ccccc1-n1c(C(C)N2CCN(C(=O)COc3ccc(Cl)cc3)CC2)nc2ccccc2c1=O (centres undefined),,-12.3
CCN1CCN(C(=O)Cc2ccc(Nc3ncc(F)c(Nc4ccc(C(=O)Nc5ccccc5Cl)cc4)n3)cc2)CC1,,4.94
